Results from PubChem BioAssay AID1159580 (chemical genetic matrix, 2015).
Hit rate of the full screen: of about 5,500 compounds, about 2,000 (36%) were called active. About 18% were inconclusive and are not listed. Rule as the data show it: active = normalized growth mostly below about 0.91 (no sharp cut-off); inconclusive = no clear call, values can overlap the other calls; inactive = mostly above about 0.92. The list shows a part of the results.

Test: chemical genetic growth profiling, strain panel (AID 1159580);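 also: tested at 20 µM; growth read once vehicle control cultures reached saturation at 30 °C; 1 = growth at the plate median or of vehicle wells; lower values mean less growth of the strain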
Conditions: growth OD
[1] = S. cerevisiae deletion strains, locus YNL128W, strain TEP1, active compounds read low
[2] = S. cerevisiae deletion strains, locus YPL241C, strain CIN2, active compounds read low

Measured: normalized growth

Cc1cn([C@H]2C[C@@H](N=[N+]=[N-])[C@@H](CO)O2)c(=O)[nH]c1=O
inactive: S. cerevisiae deletion strains, locus YAL040C, strain CLN3, active compounds read low 1 | S. cerevisiae deletion strains, locus YER002W, strain NOP16, active compounds read low 0.99 | S. cerevisiae deletion strains, locus YMR307W, strain GAS1, active compounds read low 0.999 | [1] 1.01 | S. cerevisiae deletion strains, locus YNL175C, strain NOP13, active compounds read low 0.983 | S. cerevisiae deletion strains, locus YNL197C, strain WHI3, active compounds read low 1 | S. cerevisiae deletion strains, locus YNL224C, strain SQS1, active compounds read low 0.974 | S. cerevisiae deletion strains, locus YOR083W, strain WHI5 (second series), active compounds read low 1.02 | [2] 0.995

CC(C)c1nc2ccccc2[nH]1
inactive: S. cerevisiae deletion strains, locus YAL013W, strain DEP1, active compounds read low 1.01 | S. cerevisiae deletion strains, locus YBR229C, strain ROT2, active compounds read low 1.03 | S. cerevisiae deletion strains, locus YCL061C, strain MRC1, active compounds read low 1.01 | S. cerevisiae deletion strains, locus YDL101C, strain DUN1, active compounds read low 1.03 | S. cerevisiae deletion strains, locus YDL134C, strain PPH21, active compounds read low 1.02 | S. cerevisiae deletion strains, locus YDR150W, strain NUM1, active compounds read low 0.993 | S. cerevisiae deletion strains, locus YEL061C, strain CIN8, active compounds read low 1.01 | S. cerevisiae deletion strains, locus YGR078C, strain PAC10, active compounds read low 1.01 | S. cerevisiae deletion strains, locus YHR030C, strain SLT2, active compounds read low 1.02 | S. cerevisiae deletion strains, locus YHR087W, strain rtc3, active compounds read low 1.03 | S. cerevisiae deletion strains, locus YJR043C, strain POL32, active compounds read low 1 | S. cerevisiae deletion strains, locus YJR075W, strain HOC1, active compounds read low 1.02 | S. cerevisiae deletion strains, locus YLR039C, strain RIC1, active compounds read low 1.01 | S. cerevisiae deletion strains, locus YLR058C, strain SHM2 (second series), active compounds read low 1.01 | S. cerevisiae deletion strains, locus YLR085C, strain ARP6, active compounds read low 1.03 | S. cerevisiae deletion strains, locus YLR262C, strain YPT6, active compounds read low 1 | S. cerevisiae deletion strains, locus YML094W, strain GIM5, active compounds read low 1.01 | S. cerevisiae deletion strains, locus YMR219W, strain ESC1, active compounds read low 1.01 | S. cerevisiae deletion strains, locus YMR263W, strain SAP30, active compounds read low 1.02 | [1] 1.01 | S. cerevisiae deletion strains, locus YNL153C, strain GIM3, active compounds read low 1.01 | S. cerevisiae deletion strains, locus YNL298W, strain CLA4 (second series), active compounds read low 1 | S. cerevisiae deletion strains, locus YNL322C, strain KRE1, active compounds read low 1.02 | S. cerevisiae deletion strains, locus YNR030W, strain Alg12, active compounds read low 1.01 | S. cerevisiae deletion strains, locus YOL006C, strain TOP1, active compounds read low 1 | S. cerevisiae deletion strains, locus YPL055C, strain LGE1, active compounds read low 1.04 | [2] 1 | S. cerevisiae deletion strains, locus YPR135W, strain CTF4, active compounds read low 1.05 | S. cerevisiae strains, strain wild type, active compounds read low 1.01
